Drawing on ChEMBL document CHEMBL1201862, “PubChem BioAssay data set” (2004), this text covers GI50 for eleven substances.

Hit rate of the full screen: of about 56,000 sequences, about 4,700 (8.4%) were called active. Cut-off read from the data, not from the text of the source: active = GI50 up to about 1.1 µM and inactive = higher. The sample as a whole holds a higher share of actives than the screen did. Measured potencies and affinities stand elsewhere.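 Briefly, cells in 96-well plates were exposed to five compound concentrations for 48 h, and endpoints were estimated by linear interpolation. The concentration for 50% growth inhibition is given as GI50.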

The test system of the assay is NCI-H460. Kind of assay: NCI tumour cell line growth inhibition, 48 h.
As to “[Bis(aminomethyl)tetramethylenesilane]tetrachloropaltinum(IV), CHEMBL2146189”, the GI50 was found to be 314 nM.
As for “[Bis(aminomethyl)ethylmethylsilane]tetrachloroplatinum(IV), CHEMBL2146192”, the figure is 774 nM; as for “[Bis(aminomethyl)dimethylsilane]tetrachloroplatinum(IV), CHEMBL2146190”, 577 nM.
To “cis-Bis[[(trimethylsilyl)methyl]amino]tetrachloroplatinum(IV), CHEMBL2146191” belongs 9770 nM.
To “[Bis(aminomethyl)diethylsilane]tetrachloroplatinum(IV), CHEMBL2146203” belongs 438 nM; to “mu-(1,7-nanodiamine-N,N')bis-(cis-aminedichloroplatimum (II)), CHEMBL2146215”, 1610 nM.
On to “[Bis(aminomethyl)tetramethylenesilane]dichloropaltinum(II), CHEMBL2146205”, for which the GI50 came to 2640 nM.
As for “[Bis(aminomethyl)pentamethylenesilane]tetrachloropaltinum(IV), CHEMBL2146204”, the figure is 206 nM.
Take “[Bis(aminomethyl)dimethylsilane]dichloroplatinum (II), CHEMBL2146201”: the GI50 worked out at 3370 nM.
As for “[Bis(aminomethyl)pentamethylenesilane]dichloropaltinum(II), CHEMBL2146202”, the figure is 312 nM.
As for CISPLATIN, CHEMBL11359, the figure is 579 nM.
